# Columns and labels:
# Assay in all cases: PBM binding z-score (relative to random genomic background probes); higher = stronger binding; sequences stand for … in GC…GCGATTGACAGCGTAGAATGAAGG
# [1] = system: LXRa:RXRa (NR concentration 270 nM, RXRa partner concentration 90 nM)
# Procedure, shortened: (§1)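 For binding z-scores, the reference was random background probes on custom Agilent 4×180K protein-binding microarrays. These arrays were incubated 1 h with ligand-free nuclear receptor dimers in PBS pH 7.4, 2% milk, 0.02% Triton X-100, 1 mM DTT, 0.2 mg/mL BSA and 0.4 mg/ml salmon testes DNA. Fluorescence was scanned after antibody detection of each partner (one per run) and regression-normalized.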
# [2] = system: LXRa homodimer (NR concentration 270 nM)
# Procedure, shortened: as §1
# [3] = system: LXRb homodimer (NR concentration 270 nM)
# Procedure, shortened: as §1
# [4] = system: PPARa:RXRa (NR concentration 270 nM, RXRa partner concentration 90 nM)
# Procedure, shortened: as §1
# [5] = system: PPARg:RXRa (NR concentration 180 nM, RXRa partner concentration 90 nM)
# Procedure, shortened: as §1
# [6] = system: PPARg:RXRa 270nM:90nM, anti-RXR (NR concentration 270 nM, RXRa partner concentration 90 nM)
# Procedure, shortened: as §1
# [7] = system: PPARg:RXRa 30nM:10nM, anti-RXR (NR concentration 30 nM, RXRa partner concentration 10 nM)
# Procedure, shortened: as §1
# [8] = system: PPARg:RXRa 90nM:30nM, anti-RXR (NR concentration 90 nM, RXRa partner concentration 30 nM)
# Procedure, shortened: as §1
# [9] = system: PPARg:RXRa DBDmut IVT, anti-RXR (DBD mutation: RXRa K156A/R161A, NR concentration 270 nM, RXRa partner concentration 90 nM)
# Procedure, shortened: as §1
# [10] = system: FXR:RXRa (NR concentration 270 nM, RXRa partner concentration 90 nM)
# Procedure, shortened: as §1
Sequence,PBM binding z-score [1],PBM binding z-score [2],PBM binding z-score [3],PBM binding z-score [4],PBM binding z-score [5],PBM binding z-score [6],PBM binding z-score [7],PBM binding z-score [8],PBM binding z-score [9],PBM binding z-score [10]
CCTACTGGGCCTAAGGTCATTGATTCCAATGCTC,2.93,2.32,0.209,4.53,7.98,8.17,7.15,8.08,1.25,
GCTGCTAGTTCAACTGATGGTCAGCTAAAGCTCG,,-0.53,-0.641,,-0.618,-0.212,-0.685,-0.415,-0.111,-0.0566
ATATGTAGGATAGCTGGGGTCATTCAGACTAGGC,,1.63,1.33,,2.42,3.01,1.01,2.38,3.17,3.09
CGTCCAAGGTCATAGGGGGTCAGTGAAGACAGAT,7.05,4.02,8.62,6.34,7.32,7.58,4.55,6.71,3.59,
CCGAGTAGGTTACTAGGGGGCATTCAGTGCGAAT,,6.06,,,2.37,3.48,1.14,2.93,4.55,2.3
GATATAGGGTCAGCTAGAGGCCAGAGTATGGAAA,,0.0568,-0.307,,4.09,3.86,1.25,2.44,2.49,5.03
ACGCGGAGGACAAAGGTCAGAGCTACGCCAGTGA,4.13,1.02,0.25,4.75,7.04,6.29,4.31,6.15,0.442,
CAAAATAGGTCACCGGAAGGTCAAAGTCCGCATG,,5.46,1.73,,9.14,7.64,6.2,7.69,7.95,7.48
TGTCAAAGTTCAAAGGTTACGTAAGTATCCACAC,,5.25,2.03,,,8.17,5.91,8.13,0.119,7.49
TCTAGTGGGTCAAAGGTCACACACTCGAAATGCG,,3.93,1.59,,,11.1,12.2,12.6,7.68,7.63
TAGCCTAGTTCATGCGGGCCAGTATAGTGTCGGC,,-0.511,-0.772,,-0.0909,-0.0482,-0.651,-0.319,0.864,-0.33
AGAATGAGGTTAAGTTCAGGGAAACAGAATACAT,,0.441,-0.00698,,3.45,3.89,1.62,3.51,3.13,4.05
TTGCCAAGGTGAAAGGTCGTTGATGCACGCCTTG,3.11,-0.0355,-0.723,5.16,8.02,7.51,6.32,8.1,1.69,
AGAATGAGGTCATTAAGATCAGGGAATTGCGGTC,5.58,2.12,1.68,6.05,6.93,6.63,3.8,5.83,6.03,
CCTACTGGGCCAAAGAGGTCATTGATGCCGATAA,3.88,2.87,-0.243,4.55,3.95,4.73,1.71,3.75,4.23,
CGAACTAGGTCTAAGGACAGTGAAAGGCGACGTA,-0.762,-0.416,-1.3,0.792,2.4,3.45,1.89,3.31,2.2,
TAGCCTAGGGCATTCAGGGGCCAGTATAGAAAGC,-0.052,-0.233,-0.352,0.0278,0.0283,-0.154,-0.552,-0.385,-0.268,
CCTACTGGGCCAAAAAGTTCATTGATGCCGATAA,1.47,2.92,-0.369,1.72,1.09,1.53,0.0164,1.05,3.74,
CGAACTAGGTCAAGGACAGTAAATCTCCGCACGC,2.4,0.115,-0.249,4.71,7.56,6.25,3.88,6.02,7.9,
CGAACTAGGTCATTGACAGGACAGTGGATAGTAA,2.74,0.471,0.232,4.75,7.3,6.07,3.68,5.3,8.44,
CGAACGAGGTCATTGACAGGACAGTGAATAGTAA,6.11,1.41,1.44,6.13,6.82,6.46,3.58,6.21,5.35,
CGTCAAAGGTCAGAGAGGTCAGTGAATGCCGAGT,6.59,4.99,1.76,6.13,7.66,7.15,4.06,6.28,4.14,
TCTCGGAGGACACTAAAGGTCAGAGCTCGACATC,5.15,5.33,0.134,3.42,1.47,2.94,2.78,2.97,1.65,
GATACAGGGTCGGCTAGAGGCCAGAGTATGGAAA,0.191,-0.632,-1.28,1.36,0.561,0.616,-0.167,0.215,-0.804,
CGAACAAGGTCATCCAGGACAGTGAATACATTGA,5.83,1.43,1.27,5.9,6.4,6.17,2.72,5.1,4.74,
CGTCCAAGGTCAAGGTCAATGAAAGAGACTCGAA,6,1.82,1.11,6,7.25,6.84,3.28,5.67,3.68,
CCTCGGAGGACAGAAGGTCAAAGCTGTCCGCTTT,4.02,1.82,-0.421,3.67,0.66,2.18,-0.0409,1.41,0.187,

# From the supplement of paper PMC6555819
